This note sets out measurements from PubChem BioAssay (NCI).

About 79,000 compounds went through this panel and 15% of them were active in at least one assay; those are over-represented in the sample as a whole. Values without a mark were called inactive. Activity calls are given as the source filed them. Rule as the data show it: active = growth inhibition above about 70%; inactive = the rest.

The nature of assay [1]: NCI Yeast Anticancer Drug Screen. Data for the rad50 strain (AID 155).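 Also: 0% = growth of vehicle-only cultures of the same strain.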 The note with it: S. cerevisiae rad50 strain growth inhibition, hits give high values. Summed up:
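Inhibition values express reduced yeast growth in compound-treated cultures relative to vehicle-treated controls.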

A short description of assay [2]: NCI Yeast Anticancer Drug Screen. Data for the mec2-1 strain (AID 157). Conditions: S. cerevisiae mec2-1 strain, hits give high values. Summed up: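 mec2-1 yeast strain, carrying an alteration in DNA damage repair or cell cycle control, was exposed to compounds; growth inhibition was measured relative to vehicle-treated controls.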
The nature of assay [3]: NCI Yeast Anticancer Drug Screen. Data for the sgs1 mgt1 strain (AID 161).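 Also: 0% = growth of cultures given vehicle only.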 The note with it: S. cerevisiae sgs1 mgt1 strain, hits give high values. In short, it runs like this: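 This yeast growth screen uses a strain with defined DNA-repair lesions; compound-treated growth is compared with vehicle-treated growth.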
A short description of assay [4]: NCI Yeast Anticancer Drug Screen. Data for the cln2 rad14 strain (AID 165).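 Also: 0% = growth equal to vehicle treated cultures.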 Conditions: S. cerevisiae cln2 rad14 strain, hits give high values. Summed up:
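Yeast carrying cln2 and rad14 alterations (cell cycle control and DNA damage repair) were exposed to compounds. Growth inhibition was measured against vehicle-treated controls.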

Assay [5] is described as follows: NCI Yeast Anticancer Drug Screen. Data for the bub3 strain (AID 167). Conditions: S. cerevisiae bub3 mutant strain, hits give high values. In short, it runs like this: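 Steps: expose the mutant yeast strain to compound; grow alongside vehicle-treated cultures; measure growth; express inhibition against the vehicle cultures.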
A short description of assay [6]: NCI Yeast Anticancer Drug Screen. Data for the mlh1 rad18 strain (AID 175). Conditions: S. cerevisiae mlh1 rad18 strain growth inhibition, hits give high values. Summed up: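 Growth inhibition of the yeast strain was measured after compound exposure and expressed relative to vehicle-treated controls. The strain carries defined defects in DNA damage repair.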
[7] abbreviates: at 5.0 µM (retest, dose inferred, filed as 0.5).
[8] abbreviates: at 50.0 µM (retest, dose inferred, filed as 5.0).

Consider `CNC1C(O)C(NC)C2OC3(O)C(=O)CC(C)OC3OC2C1O` (configuration not stated), for which the growth inhibition in assay [1] (setting [7]) was -7%; in assay [1] (setting [8]), 6%; in assay [1] (at 50.0 µM) it was 84.1% (active); in assay [2] (setting [7]), 1%; in assay [2] (setting [8]), -19%; in assay [2] (at 50.0 µM), 89.8% (active). Besides, the growth inhibition in assay [3] (setting [7]) is -7%; in assay [3] (setting [8]), -1%; in assay [3] (at 50.0 µM) it was 9.05%; in assay [4] (setting [7]) it was 17%; in assay [4] (setting [8]), 23%; in assay [4] (at 50.0 µM), 83.7% (active). The growth inhibition in assay [5] (setting [7]) is -1%; in assay [5] (setting [8]), -9%; in assay [5] (at 50.0 µM) it was 86.3% (active); in assay [6] (setting [7]) it was -27%; in assay [6] (setting [8]), -30%; in assay [6] (at 50.0 µM) it was 86.7% (active).
On to `CCCCCCCC(CC(=O)O)OC(=O)CC(CCCCCCC)OC1OC(C)C(O)C(O)C1OC1OC(C)C(O)C(O)C1O` (configuration not stated), for which the growth inhibition in assay [1] (setting [7]) is -62%; in assay [1] (setting [8]) it was 68%; in assay [1] (at 50.0 µM) it was 87.2% (active); in assay [2] (setting [7]) it was -26%; in assay [2] (setting [8]) it was -5%; in assay [2] (at 50.0 µM) it was 91.8% (active). The growth inhibition in assay [3] (setting [7]) was -43%; in assay [3] (setting [8]), 55%; in assay [3] (at 50.0 µM), 92.3% (active); in assay [4] (setting [7]) it was -42%; in assay [4] (setting [8]) it was 37%; in assay [4] (at 50.0 µM), 82.3% (active). Besides, the growth inhibition in assay [5] (setting [7]) was -47%; in assay [5] (setting [8]) it was 96% (active); in assay [5] (at 50.0 µM) it was 89.5% (active); in assay [6] (setting [7]) it was -68%; in assay [6] (setting [8]), 96% (active); in assay [6] (at 50.0 µM) it was 84.2% (active).
`Cc1ccc2c(c1C)-c1c(ccc(C)c1C)C(=O)C2=O`: the growth inhibition in assay [1] (setting [7]) was 13%; in assay [1] (setting [8]) it was 98% (active); in assay [1] (at 50.0 µM), 99.3% (active); in assay [2] (setting [7]), 35%; in assay [2] (setting [8]), 99% (active); in assay [2] (at 50.0 µM) it was 99.4% (active). Besides, the growth inhibition was 5% in assay [3] (setting [7]); 99% (active) in assay [3] (setting [8]); 99.7% (active) in assay [3] (at 50.0 µM); -14% in assay [4] (setting [7]); 98% (active) in assay [4] (setting [8]); 99.6% (active) in assay [4] (at 50.0 µM). Moreover, the growth inhibition is 46% in assay [5] (setting [7]); 98% (active) in assay [5] (setting [8]); 99.5% (active) in assay [5] (at 50.0 µM); 75% (active) in assay [6] (setting [7]); 99% (active) in assay [6] (setting [8]); 99.5% (active) in assay [6] (at 50.0 µM).
Consider `CC1(C)CC(=O)C(c2ccccc2[N+](=O)[O-])=C(O)C1`, for which the growth inhibition is 4% in assay [1] (setting [7]); 6% in assay [1] (setting [8]); 99.6% (active) in assay [1] (at 50.0 µM); 11% in assay [2] (setting [7]); 20% in assay [2] (setting [8]); 99.3% (active) in assay [2] (at 50.0 µM). In addition, the growth inhibition in assay [3] (setting [7]) was 4%; in assay [3] (setting [8]) it was 8%; in assay [3] (at 50.0 µM) it was 69.6%; in assay [4] (setting [7]) it was 5%; in assay [4] (setting [8]), 24%; in assay [4] (at 50.0 µM), 90.3% (active). In addition, the growth inhibition in assay [5] (setting [7]) is -6%; in assay [5] (setting [8]), -1%; in assay [5] (at 50.0 µM) it was 98.3% (active); in assay [6] (setting [7]), -2%; in assay [6] (setting [8]) it was 7%; in assay [6] (at 50.0 µM), 99.2% (active).
For the compound `C#CC(O)c1ccc(Cl)cc1Cl` (configuration not stated), the growth inhibition in assay [1] (setting [7]) was 9%; in assay [1] (setting [8]), 96% (active); in assay [1] (at 50.0 µM), 99% (active); in assay [2] (setting [7]), -2%; in assay [2] (setting [8]), 95% (active); in assay [2] (at 50.0 µM), 99.5% (active). Also, the growth inhibition in assay [3] (setting [7]) is 0%; in assay [3] (setting [8]), 92% (active); in assay [3] (at 50.0 µM), 95.3% (active); in assay [4] (setting [7]), -1%; in assay [4] (setting [8]) it was 94% (active); in assay [4] (at 50.0 µM), 99.2% (active). Moreover, the growth inhibition in assay [5] (setting [7]) is 5%; in assay [5] (setting [8]), 96% (active); in assay [5] (at 50.0 µM), 99% (active); in assay [6] (setting [7]), 6%; in assay [6] (setting [8]), 98% (active); in assay [6] (at 50.0 µM), 99.1% (active).
In the case of `Oc1cc(F)ccc1-c1ccc(F)cc1`, the growth inhibition in assay [1] (setting [7]) is -5%; in assay [1] (setting [8]), 98% (active); in assay [1] (at 50.0 µM), 72.5% (active); in assay [2] (setting [7]), 20%; in assay [2] (setting [8]), 99% (active); in assay [2] (at 50.0 µM), 85% (active). The growth inhibition in assay [3] (setting [7]) is 13%; in assay [3] (setting [8]), 97% (active); in assay [3] (at 50.0 µM), 47.4%; in assay [4] (setting [7]), -9%; in assay [4] (setting [8]), 98% (active); in assay [4] (at 50.0 µM), 60.3%. Moreover, the growth inhibition was -12% in assay [5] (setting [7]); 99% (active) in assay [5] (setting [8]); 75.7% (active) in assay [5] (at 50.0 µM); -6% in assay [6] (setting [7]); 98% (active) in assay [6] (setting [8]); 84.7% (active) in assay [6] (at 50.0 µM).
Consider `CCN(CC)c1ccc(N=C2C=C(C(=O)Nc3cccc(Cl)c3)C(=O)c3ccccc32)c(C)c1`, for which the growth inhibition in assay [1] (setting [7]) is -1%; in assay [1] (setting [8]) it was -12%; in assay [1] (at 50.0 µM), -17.9%; in assay [2] (setting [7]), 8%; in assay [2] (setting [8]), 32%; in assay [2] (at 50.0 µM) it was -7%. In addition, the growth inhibition in assay [3] (setting [7]) was -30%; in assay [3] (setting [8]), -23%; in assay [3] (at 50.0 µM), -9.25%; in assay [4] (setting [7]) it was -4%; in assay [4] (setting [8]), -7%; in assay [4] (at 50.0 µM), 38.4%. Besides, the growth inhibition in assay [5] (setting [7]) is 0%; in assay [5] (setting [8]), -12%; in assay [5] (at 50.0 µM), -4.35%; in assay [6] (setting [7]) it was -34%; in assay [6] (setting [8]) it was -43%; in assay [6] (at 50.0 µM), -27.2%.
In the case of `CC1=C/C(=C\c2ccc([N+](=O)[O-])o2)C(=O)O1`, the growth inhibition is 95% (active) in assay [1] (setting [7]); 99% (active) in assay [1] (setting [8]); 99.3% (active) in assay [1] (at 50.0 µM); 86% (active) in assay [2] (setting [7]); 99% (active) in assay [2] (setting [8]); 99.5% (active) in assay [2] (at 50.0 µM). Further, the growth inhibition was 93% (active) in assay [3] (setting [7]); 52% in assay [3] (setting [8]); 99.2% (active) in assay [3] (at 50.0 µM); 97% (active) in assay [4] (setting [7]); 99% (active) in assay [4] (setting [8]); 99.3% (active) in assay [4] (at 50.0 µM). Also, the growth inhibition in assay [5] (setting [7]) was 49%; in assay [5] (setting [8]) it was 99% (active); in assay [5] (at 50.0 µM) it was 98.8% (active); in assay [6] (setting [7]) it was 97% (active); in assay [6] (setting [8]) it was 99% (active); in assay [6] (at 50.0 µM), 99.2% (active).
As to `C/C(CC(O)(C(F)(F)F)C(F)(F)F)=N/Nc1ccc([N+](=O)[O-])cc1[N+](=O)[O-]`, the growth inhibition in assay [1] (setting [7]) is 16%; in assay [1] (setting [8]), 99% (active); in assay [1] (at 50.0 µM) it was 99.2% (active); in assay [2] (setting [7]), -11%; in assay [2] (setting [8]), 99% (active); in assay [2] (at 50.0 µM), 99.5% (active). Moreover, the growth inhibition in assay [3] (setting [7]) is -2%; in assay [3] (setting [8]) it was 99% (active); in assay [3] (at 50.0 µM) it was 99.5% (active); in assay [4] (setting [7]) it was 13%; in assay [4] (setting [8]), 99% (active); in assay [4] (at 50.0 µM), 99.3% (active). Also, the growth inhibition is -10% in assay [5] (setting [7]); 100% (active) in assay [5] (setting [8]); 99.5% (active) in assay [5] (at 50.0 µM); 12% in assay [6] (setting [7]); 99% (active) in assay [6] (setting [8]); 99.3% (active) in assay [6] (at 50.0 µM).
